# From PubChem BioAssay
# SW480 rerep – A quantitative high throughput screen for small molecules that induce DNA re-replication in SW480 colon adenocarcinoma cells | SW480 DNA re-replication, Hoechst DNA content imaging, 48 h | Potency, µM (series often up to 46.1 µM), inactives show top-dose re-replication activation, usual class: activators | hit rate 1.8% among 340,000 | AID 624297, 2012; further: % of control where 0% means no effect; nearly all actives have a fitted effect of over 55% in size
#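 SW480 cells exposed to compounds for 48 hr at 37 C, 5% CO2, then Hoechst-stained 40 min. Nuclear DNA content imaged by fluorescence scanning (405 nm excitation, 500-530 nm emission); re-replication scored as increased high-intensity nuclei.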
# KB-V1 MDR tox – qHTS assay for MDR1-selective chemotherapeutics: Primary screen using the drug-selected MDR subline cells KB-V1 | KB-V1 MDR cells viability, CellTiter-Glo, 72 h | Potency, µM (titrated, usually from 46.1 µM), hits mostly cytotoxic | hit rate 3.4% among 400,000; further: on the % scale 0 is the no-effect control and ±100 the full control effect; nearly all actives have a fitted effect of over 60% in size
#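 Drug-selected KB-V1 cells, grown in DMEM lacking phenol red with 10% FBS, receive compound titrations; after three days at 37 degrees C, surviving cell ATP is quantified by CellTiter-Glo luminescence and responses normalized and curve-fitted.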
# KB-3-1 cytotox – qHTS assay for MDR1-selective chemotherapeutics: Primary screen using the parental adenocarcinoma cell KB-3-1 | KB-3-1 viability, CellTiter-Glo ATP luminescence, 72 h | Potency, µM (highest dose often 46.1 µM), usual class: cytotoxic | hit rate 1.4% among 400,000 | AID 1347075, 2019; further: on the % scale 0 is the no-effect control and ±100 the full control effect; nearly all actives have a fitted effect of over 60% in size
#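 KB-3-1 parental drug-naive adenocarcinoma cells in DMEM/10% FBS, incubated 72 h at 37 C with pin-transferred compounds across a concentration series. Viability by CellTiter-Glo luminescence; concentration-response curves fitted after normalization.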
# ELG1 repair inh – qHTS screen for small molecules that inhibit ELG1-dependent DNA repair in human embryonic kidney (HEK293T) cells expressing luciferase-tagged ELG1. Potency, µM (highest dose often 46.1 µM), for the others: top-dose activity change, negative = inhibition, most hits filed as inhibitors. HEK293T ELG1-luciferase reporter, luminescence, 16 h; DNA damage induced by 5-fluorouridine. hit rate 2.3% among 330,000; further: on the % scale 0 is the no-effect control and ±100 the full control effect; nearly all actives have a fitted effect of over 55% in size
#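 DMSO vehicle served as the neutral condition. Each well held 2,000 cells given 5-fluorouridine plus compound; after 16 hr at 37 °C/5% CO2, ONE-Glo was added and luciferase measured 30 min later.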
# MCF10A rereplic – A quantitative high throughput screen for small molecules that induce DNA re-replication in MCF 10a normal breast cells | hit rate 2.9% among 350,000 | MCF 10A DNA re-replication, Hoechst nuclear intensity, 48 h | Potency, µM (doses to about 46.1 µM), for the others: top-dose activity, positive = re-replication, hits mostly activators | AID 624296, 2012; further: % of control where 0% means no effect; nearly all actives have a fitted effect of over 50% in size
# * = called active by the depositor; i = inactive; ? = inconclusive; . = no result shown; ! = not confirmed by another sample; [ ] = another dose, or the depositor's remark. Compounds with a hit are over-represented: about 8.1% of the library has one in this group of screens. The call rests on the fitted dose curve; in most records, active means well fitted curve in the direction sought with a large enough effect; inconclusive means small, poorly fitted or top-dose-only effect, or another doubt; inactive means no such curve, though single readings can be large; an effect the other way counts as inactive or inconclusive. Potency means the concentration at half of the fitted maximal effect.
SMILES,SW480 rerep,KB-V1 MDR tox,KB-3-1 cytotox,ELG1 repair inh,MCF10A rereplic
COc1ccc(NC(=O)CN(c2cc(C)cc(C)c2)S(=O)(=O)c2c(C)noc2C)cc1Cl,.,i,i,.,.
COc1cccc(S(=O)(=O)N(C)C[C@@H]2Oc3ncc(C#CCN(C)C)cc3C(=O)N([C@H](C)CO)C[C@H]2C)c1,.,i,i,.,.
CN(C(=O)c1ccc(NC(=O)Cc2ccc(NC(=O)C3CCN(S(=O)(=O)c4cccc([N+](=O)[O-])c4)CC3)cc2)cc1)C1CCCC1,-3.0%,i,i,.,-20.8%
Cn1c(N)c(C(=O)COC(=O)COc2ccccc2Cl)c(=O)n(C)c1=O,-7.2%,i,i,7.4%,-0.3%
O=S(=O)(NCc1cccnc1)c1ccc(Cl)c2ccccc12,-22.3%,i,i,?,-27.8%
O=C(CN1C(=O)CCC1=O)Nc1nc(-c2ccc(Cl)s2)cs1,6.4%,i,i,1.1%,20.6µM*!
CNc1nc(Cl)nc(Nc2ccccc2)n1,-20.1%,5.8µM*,?,?,?
CN1CCN(CCCNC(=O)c2cnn(-c3ccc(F)cc3)c2-n2cccc2)CC1,.,i,i,.,.
CSc1ccccc1NC(=S)N/N=C/c1cccn1Cc1ccc(F)cc1,-0.3%,?,i,?,?
CCCCNC(=S)N(Cc1ccco1)Cc1cc2cc3c(cc2[nH]c1=O)OCCO3,8.5%,i,i,14.6µM*,0.5%
C[N+]1(CC(=O)c2ccccc2)CCc2ccccc2C1 (stereo not drawn),.,i,i,.,.
CCN(C(=O)COC(=O)c1cc([N+](=O)[O-])ccc1N1CCOCC1)C1CCCCC1,11.3%,i,i,-5.0%,?
Cc1sc2nc(C3CC3)nc(SCC(=O)N3c4ccccc4CC3C)c2c1C (stereo not drawn),14.6µM*,5.8µM*,i,?,9.2µM*
Cc1cc(C)nc(NS(=O)(=O)c2ccc(NC(=O)COc3ccccc3F)cc2)n1,-4.4%,i,i,-0.4%,0.1%
C=C(C)CNC(=S)N/N=C(\C)c1ccc(-n2ccnc2)cc1,-4.8%,14.6µM*,i,?,?
CCN(CC)S(=O)(=O)c1ccc(N2CCOCC2)c(NC(=O)c2cc3ccccc3oc2=O)c1,-11.9%,?,i,5.17µM*,0.2%
CC1=CC(=NOS(=O)(=O)c2ccc(C)cc2)CC(C)(C)C1,.,i,i,.,.
CC(C)CC(NC(=O)C1CCCCC1)C(=O)N1CCN(c2ccccn2)CC1 (stereo not drawn),-3.9%,2.59µM*,i,?,0.1%
CCC(Cc1c(I)cc(I)c(O)c1I)C(=O)O (stereo not drawn),0.3%,.,.,.,1.7%
CCCCCc1cc(=O)oc2c(C(CCN(CC)CC)c3cc(OC)c(OC)c(OC)c3)c(OC)cc(OC)c12 (stereo not drawn),0.6%,i,?,-4.0%,-2.7%
COc1ccc2oc(C(=O)Nc3nc(C)cs3)c(C)c2c1,11.8%,?,i,?,2.2%
CCOC(=O)C1=C(CP(=O)(c2ccccc2)c2ccccc2)NC(=O)NC1c1ccc(OC)cc1 (stereo not drawn),7.2%,i,i,-14.2%,6.6%
COc1ccc2c(c1)CCC1=C2NC(=S)NC1c1ccc(N(C)C)cc1 (stereo not drawn),12.5%,?,?,8.4%,20.6µM*
CCOC(=O)c1cccc(-n2cccc2/C=C2\NC(=O)N(CC(=O)O)C2=O)c1,-4.0%,i,i,12.4%,?
COc1ccc(-n2c(SCC(=O)N3CCc4ccccc43)nc3c([nH]c4ccccc43)c2=O)cc1,.,?,i,.,.
SMILES,SW480 rerep,KB-V1 MDR tox,KB-3-1 cytotox,ELG1 repair inh,MCF10A rereplic
O=C(Nc1ccccc1)c1ccccc1NS(=O)(=O)c1ccc(Cl)s1,0.8%,4.11µM*,5.17µM*,-15.9%,10.3%
COc1cccc(C2C3=C(Nc4[nH]n(-c5ccccc5)c(=O)c42)c2ccccc2C3=O)c1 (stereo not drawn),.,.,.,-11.6%,.
CCOC(=O)N1CCc2c(sc(NCc3cc(OC)ccc3OC)c2C(=O)Nc2cc(OC)ccc2OC)C1,.,i,i,.,.
CSc1nnc(-c2sc3cc(C(F)(F)F)cnc3c2-c2ccccn2)n1C,10.2%,18.4µM*,?,-2.5%,7.4%
CCCCCn1c(Sc2nc3ccccc3s2)nc2c1c(=O)[nH]c(=O)n2C,-1.8%,i,i,20.6µM*,-6.5%
Cc1ccc(/C=C2\SC(=O)N(CCC(=O)N3CCN(C)CC3)C2=O)cc1,-1.1%,?,i,?,13µM*
CC(C)Nc1nc(N)c(C(=O)C23CC4CC(CC(C4)C2)C3)s1,21.3%,i,i,1.3%,23.1µM*
O=C(CCl)N1c2ccccc2Oc2ccc3ccccc3c21,5.8µM*,?,i,.,18.4µM*
CN(C)c1ccc(/C=N/NC(N)=S)cc1[N+](=O)[O-],-14.0%,6.51µM*,14.6µM*,2.2%,-4.8%
c1ccc(-c2nc(NCc3cccnc3)c3oc4ccccc4c3n2)cc1,15.7%,?,i,23.1µM*,?
CC1=C(C(=O)N(C(C)C)C(C)C)CC(CC(=O)NCc2ccco2)C(=O)N1Cc1ccc(F)cc1 (stereo not drawn),.,i,i,.,.
COc1ccc(NC(=O)Nc2nnc(-c3cccs3)s2)cc1,-3.7%,i,i,?,-0.4%
O=S1(=O)N=C(Oc2ccccc2Br)c2ccccc21,.,i,i,.,.
COc1cc(NC(=O)Nc2nnc(N3CCCCCC3)s2)cc(OC)c1,.,i,i,.,.
O=C(Cc1ccc(OCc2ccccn2)cc1)NO,.,i,i,.,.
CCNc1ccc(S(=O)(=O)N(C)C)cc1NCC(=O)Nc1ccc(Br)cc1F,1.8%,16.4µM*,i,?,5.0%
Cc1cccc(C)c1NC(=O)CN(C)CC(=O)Nc1sc2c(c1C(N)=O)CCC2,6.3%,i,i,7.3µM*,7.6%
Cc1c(C(=O)Nc2ccc(Cl)cc2)c2ccccn2c1C(=O)c1ccccc1,?,?,?,11.7%,25.9µM*
Cc1onc(-c2ccccc2)c1C(=O)N1CCN(c2ncccc2C(F)(F)F)CC1,11.7%,?,i,-6.8%,0.7%
O=C(CN(c1cccc(C(F)(F)F)c1)S(=O)(=O)c1ccc(Cl)c([N+](=O)[O-])c1)NCc1ccc(F)cc1,?,i,?,?,2.91µM*
Cc1ccc(F)c(S(=O)(=O)NC(=O)C2(C)CCN2C(=O)Cc2cccs2)c1 (stereo not drawn),.,i,i,.,.
O=C(Nc1ccccc1O)c1cccc(NC(=O)c2ccco2)c1,-11.5%,i,i,11.6µM*,0.3%
